The panel holds about 83,000 compounds, 20% with a hit somewhere; the sample as a whole holds those more often.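 Cell lines were cultured in 96-well plates, exposed to a single compound concentration, and assessed for percent growth 48 hours later.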 Unmarked numbers belong to inactive results. Calls of active or inactive are those of the source. How the source made its calls: active means growth percent below 10; inactive means the rest.
How the values were obtained:
Assay in all cases: NCI-60 one-dose screen, 48 h (100 = growth as untreated, 0 = no growth, -100 = all killed)
DU-145 prostate = details: 10 µM unless noted
K-562 leukemia = details: 10 µM unless noted
MALME-3M melanoma = details: 10 µM unless noted
MDA-MB-231 breast = details: 10 µM unless noted
RXF 393 renal = details: 10 µM unless noted
SF-268 CNS = details: 10 µM unless noted
SF-295 CNS = details: 10 µM unless noted
SF-539 CNS = details: 10 µM unless noted
UACC-257 melanoma = details: 10 µM unless noted
M14 melanoma = details: 10 µM unless noted
HCT-15 colon = details: 10 µM unless noted
HT29 colon = details: 10 µM unless noted
SNB-75 CNS = details: 10 µM unless noted
SNB-19 CNS = details: 10 µM unless noted
U251 CNS = details: 10 µM unless noted
PC-3 prostate = details: 10 µM unless noted
SK-MEL-5 melanoma = details: 10 µM unless noted
UACC-62 melanoma = details: 10 µM unless noted
SK-MEL-28 melanoma = details: 10 µM unless noted
LOX IMVI melanoma = details: 10 µM

| Compound | growth (DU-145 prostate) | growth (K-562 leukemia) | growth (MALME-3M melanoma) | growth (MDA-MB-231 breast) | growth (RXF 393 renal) | growth (SF-268 CNS) | growth (SF-295 CNS) | growth (SF-539 CNS) | growth (UACC-257 melanoma) | growth (M14 melanoma) | growth (HCT-15 colon) | growth (HT29 colon) | growth (SNB-75 CNS) | growth (SNB-19 CNS) | growth (U251 CNS) | growth (PC-3 prostate) | growth (SK-MEL-5 melanoma) | growth (UACC-62 melanoma) | growth (SK-MEL-28 melanoma) | growth (LOX IMVI melanoma) |
| --- | --- | --- | --- | --- | --- | --- | --- | --- | --- | --- | --- | --- | --- | --- | --- | --- | --- | --- | --- | --- |
| CN(C)CCn1c2ccccc2c2nc3cc4ccccc4cc3nc21 | -30% (active) | 2.68% (active) | -87.3% (active) | 9% (active) | -42.9% (active) | 46.2% | -67.6% (active) | -72.2% (active) | 18.1% | -63.3% (active) | -35.8% (active) | -50.4% (active) | 43% | 28.9% | -69.3% (active) | 3.43% (active) | 14.6% | 57.2% | -80.1% (active) | – |
| COc1ccc2[nH]cc(-c3cc(N)n4nc(-c5cn(C)c6ccccc56)cc4n3)c2c1 | -64.7% (active) | 4.69% (active) | -75.5% (active) | -44.8% (active) | -83.9% (active) | -11.7% (active) | -81% (active) | -82% (active) | -86.2% (active) | -91.1% (active) | -83.4% (active) | -73.7% (active) | -52.4% (active) | -48.4% (active) | -85.3% (active) | -67.6% (active) | -96.3% (active) | – | -92.9% (active) | -67.9% (active) |
| COc1cc(C2CC(c3cc(OC)c(OC)c(OC)c3)=Nc3c(N)nc(N)nc3N2)ccc1Oc1nc(NCCO)nc(N2CCOCC2)n1 (stereo not given) | 114% | 91.1% | 98.5% | 102% | 105% | 93.8% | 101% | 97.5% | 105% | 102% | 102% | 107% | 88.7% | 94.9% | 101% | 100% | 99% | 102% | 108% | – |
| CN(C)CCn1c2ccccc2c2nc3ccc([N+](=O)[O-])cc3nc21 | 7.7% (active) | 8.19% (active) | -14.4% (active) | 5.52% (active) | 10.1% | 24.7% | 0.988% (active) | -2.27% (active) | -13.2% (active) | 17.9% | 4.65% (active) | -15.6% (active) | 47.6% | 4.08% (active) | -8.94% (active) | 19.9% | -81% (active) | – | 8.67% (active) | – |
